# System: RARg homodimer (NR concentration 270 nM)
# Assay: PBM binding z-score (relative to random genomic background probes); higher = stronger binding; sequences stand for … in GC…GCGATTGACAGCGTAGAATGAAGG
# Method in brief: (§1)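 Binding z-scores take random background probes as their reference. They come from custom Agilent 4×180K protein-binding microarrays incubated 1 h with ligand-free nuclear receptor dimers, with antibodies against each partner (one per run) detecting binding. Scanned fluorescence was regression-normalized.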
row,Sequence,PBM binding z-score
1,TCATGTAGGTAATACAGGTGAAAGTCGGCATCTA,-0.0708
2,CAAACTAGGTCAAAGTCAAAGTCGGTTTGTGCCA,4.41
3,TCGAGTAGGATAGTCGGGGCATTCAGCCAACATA,-0.579
4,GCTCAGAGGACAAGGTCAGAGCTTTGTCCGTAGA,4.41
5,TCTACTAGGTCAACGATGGTCAGCTAATCTGCTA,5.16
6,TCTCGGAGGACACGAAGGTCACAGCTTTCCAGAG,4.93
7,CGAACGAGGGCATGATTTGATAGCAAATGCCGAT,1.19
8,TCAATTAGTTGAAGGGCAACCGACGAGTCCGTTT,0.258
9,AGTCAAAGTTCATCTAGGTAACGTGAGATATGCT,6.26
10,CGTCCTAGGTCAGCAGGTCAGTGAAAGCGACGTG,5.41
11,CAGACTAGGTCACCGGAAGGTCAAAGTCCGCATG,7.56
12,TCGAGTAGGTTACCAATGTGGCATTCAGCTTTCT,0.256
13,TCATATAGGTAATACAGGTGGAAGTCGGCATCTA,0.449
14,TCTAGCAGGCCAGAGGGTCACTTAAGAGGTACGG,2.2
15,TGAATGAGGCTATAAGATCAGGGAACGTTGCAAA,0.256
16,CCTGCTAGGTCATGGTTAGCTAATCTACAGTATG,4.34
17,GCGACTGGGGCAAAGCAGGATACCATAAGGTTGG,0.556
18,TCTCGGAGGGCACGAAAGGTCAGAGCTCGACATC,6.16

# System: RXRa DBDmut IVT, anti-RXR (DBD mutation: RXRa K156A/R161A, NR concentration 90 nM)
# Assay: as above
# Method in brief: as §1
row,Sequence,PBM binding z-score
1,ACAGACAGGTGAGTGAAGCTAACTCAGCTGGACG,-0.672
2,AGTCAAAGTTCATCTATGTAACGTAAGATATGCT,4.69
3,ATCTCTAGGTAAAAGTTCAGTGCATCCCGAGGAT,0.951
4,ATCTCTAGGTAAAGTTAGTTCAGTGAATGCAAAT,0.563
5,GCGACTGGGGCAAAGCAGGTGACCATAAGGTTGG,-0.884
6,TCTTGAAGATCAAAGGTTAAGAAAGCCGAAGCCT,0.731
7,TCTAGCAGGCCGGAGGGTCACTCAAGAGGTACGG,0.00965
8,CTACCAATGTGAACAAGGTCGTTGATTACTATTC,1.83
9,GCTATTAGCTGAAAGGGCAACCGAATGATTCTCG,0.616
10,CGAACTAGGTCAAGGACAGCGAATCTCCGCACGC,1.5
11,CCTACTGGGCCCTCAGGTCATTGATATCAACGTT,-0.149
12,CATACAGGGTCAACTAGGCCAGAGTAGGGACGGC,2.74
13,GTACCAAGGTGAAAAGGTCGTTGATGAGTAGGCG,0.369
14,CGTCCAAGGTCATAGGAGGTAAGTGAAGACAGAT,3.37
15,CGAACTAGGTCATCCAGGAAAGTGAATACATTGA,2.23
16,TCTAGATGGTCACGGAGGTCACACACGACGGGTA,0.905
17,GGAACGAGGGCAAAGTTGATAGTATCTGTCGACG,2.59
18,TCTTGTAGATCAACAGGAGGTTAAGAAGGATCGA,0.27
19,TCTTGTAGATCAAAGGTTCAGAAAGCCGAAGCCT,1.32
20,CGTCCAAAGTCAGCAGGTCAGTGAAAGCGACGTG,0.597

row,Sequence,PBM binding z-score
1,CCTTACGGGTCAACGTTATAGCACGGGTGGTACG,0.494
2,TATGCAGGGTCAAAGGCCAGAGTACGAATGTCGA,2.39
3,TCATGTAGGTAATACAGGTGAAAGTCGGCATCTA,0.736
4,CAAACTAGGTCAAAGTCAAAGTCGGTTTGTGCCA,2.32
5,TCGAGTAGGATAGTCGGGGCATTCAGCCAACATA,0.18
6,GCTCAGAGGACAAGGTCAGAGCTTTGTCCGTAGA,1.18
7,TCTACTAGGTCAACGATGGTCAGCTAATCTGCTA,1.89
8,TCTCGGAGGACACGAAGGTCACAGCTTTCCAGAG,1.47
9,CGAACGAGGGCATGATTTGATAGCAAATGCCGAT,1.99
10,TCAATTAGTTGAAGGGCAACCGACGAGTCCGTTT,1.02
11,AGTCAAAGTTCATCTAGGTAACGTGAGATATGCT,4.74
12,CGTCCTAGGTCAGCAGGTCAGTGAAAGCGACGTG,0.595
13,CAGACTAGGTCACCGGAAGGTCAAAGTCCGCATG,1.74
14,TCGAGTAGGTTACCAATGTGGCATTCAGCTTTCT,0.471
15,TCATATAGGTAATACAGGTGGAAGTCGGCATCTA,1.5
16,TCTAGCAGGCCAGAGGGTCACTTAAGAGGTACGG,0.154
17,TGAATGAGGCTATAAGATCAGGGAACGTTGCAAA,-1.09
18,CCTGCTAGGTCATGGTTAGCTAATCTACAGTATG,1.43
19,GCGACTGGGGCAAAGCAGGATACCATAAGGTTGG,-0.369
20,TCTCGGAGGGCACGAAAGGTCAGAGCTCGACATC,1.09
